About 8,800 targets were measured; listed, in parts, are those with a hit and a random draw of the rest. About 0.5% of all pairs of compound and target were hits.
Assays:
Assay in all cases: log2 fold change, soluble protein after heating vs DMSO (PISA); higher = thermal stabilisation; K562 lysate, 10 uM; active = over 0.2 and 3.5 SD of the protein, either way, in both replicates (recomputed)
quisinostat = compound: Cn1cc(CNCC2CCN(c3ncc(C(=O)NO)cn3)CC2)c2ccccc21 [quisinostat]
Method in brief: (§1)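 K562 pellets were dounce-homogenised in PBS pH 7.4 containing 1 mM MgCl2, and the crude extract, at 1 mg/mL protein, was exposed to 10 μM compound for 30 min. Aliquots were heated for 3 min across 48°C-58°C, pooled, brought to 0.5% NP-40 at 4°C and spun at 21,000xg for 90 min, with the supernatant taken as soluble protein. TMTpro 16plex LC-MS/MS with equalised channel sums quantified that protein. Values are log-two fold changes in thermal stability relative to solvent controls, taken from duplicates.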

[1] = compound: NC(=O)Nc1cc(-c2cccc(F)c2)sc1C(=O)N[C@H]1CCCNC1
Method in brief: as §1

dasatinib = compound: Cc1nc(Nc2ncc(C(=O)Nc3c(C)cccc3Cl)s2)cc(N2CCN(CCO)CC2)n1 [dasatinib]
Method in brief: as §1

[2] = compound: Cn1cc(-c2ccc3c(c2)CCN3C(=O)Cc2cccc(C(F)(F)F)c2)c2c(N)ncnc21
Method in brief: as §1

nilotinib = compound: Cc1cn(-c2cc(NC(=O)c3ccc(C)c(Nc4nccc(-c5cccnc5)n4)c3)cc(C(F)(F)F)c2)cn1 [nilotinib]
Method in brief: as §1

[3] = compound: Cc1nc(Nc2n[nH]c3c2CN(C(=O)N[C@H](CN(C)C)c2ccccc2)C3(C)C)c2sccc2n1
Method in brief: as §1

[4] = compound: Cc1ncc(-c2ccnc(Nc3ccc(S(C)(=O)=O)cc3)n2)n1C(C)C
Method in brief: as §1

tipifarnib = compound: Cn1cncc1[C@@](N)(c1ccc(Cl)cc1)c1ccc2c(c1)c(-c1cccc(Cl)c1)cc(=O)n2C [tipifarnib]
Method in brief: as §1

[5] = compound: NC1(c2ccc(-c3nc4ccn5c(=O)[nH]nc5c4cc3-c3ccccc3)cc2)CCC1
Method in brief: as §1

[6] = compound: NC(=O)c1cnc(N[C@@H]2CCCC[C@@H]2N)nc1Nc1cccc(-n2nccn2)c1
Method in brief: as §1

Measured: log2 fold change

RLIM (UniProt Q9NVW2)
active: quisinostat -0.748
inactive: [1] 0.233

SEC16A isoform 3 (UniProt O15027)
inactive: dasatinib -0.026 | [2] -0.039

RFNG (UniProt Q9Y644)
Sequence of UniProt Q9Y644 (Q9Y644 whole entry, looked up): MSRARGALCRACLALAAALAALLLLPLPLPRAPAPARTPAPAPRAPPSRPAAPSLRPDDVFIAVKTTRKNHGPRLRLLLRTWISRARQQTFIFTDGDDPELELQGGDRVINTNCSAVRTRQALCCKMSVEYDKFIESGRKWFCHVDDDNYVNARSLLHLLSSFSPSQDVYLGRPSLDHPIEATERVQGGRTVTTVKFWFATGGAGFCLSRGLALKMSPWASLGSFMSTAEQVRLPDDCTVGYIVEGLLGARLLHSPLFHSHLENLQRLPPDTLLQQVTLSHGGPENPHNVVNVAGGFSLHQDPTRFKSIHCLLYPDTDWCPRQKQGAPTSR
inactive: nilotinib 0.184 | [3] 0.054 | [4] -0.078 | tipifarnib -0.048

RNF2 (UniProt Q99496)
Sequence of UniProt Q99496 (Q99496 whole entry, looked up): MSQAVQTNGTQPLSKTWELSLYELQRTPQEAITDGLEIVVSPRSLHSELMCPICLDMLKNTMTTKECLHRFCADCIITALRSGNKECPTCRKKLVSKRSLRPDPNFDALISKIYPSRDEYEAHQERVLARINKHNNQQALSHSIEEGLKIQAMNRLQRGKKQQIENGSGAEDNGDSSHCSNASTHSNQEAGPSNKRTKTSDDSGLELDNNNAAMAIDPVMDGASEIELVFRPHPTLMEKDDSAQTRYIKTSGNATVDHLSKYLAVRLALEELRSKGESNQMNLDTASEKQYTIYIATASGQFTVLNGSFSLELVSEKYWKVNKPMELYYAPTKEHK
inactive: nilotinib 0.026 | [3] -0.047 | dasatinib -0.07 | [4] 0.027 | [2] -0.025 | quisinostat 0.154 | tipifarnib -0.124 | [1] -0.015 | [5] -0.05

S100A6 (UniProt P06703)
inactive: [2] -0.063 | quisinostat 0.001 | [1] -0.078 | [6] -0.063 | [5] 0.026
active: dasatinib 0.774

RAPGEF4 (UniProt Q8WZA2)
Sequence of UniProt Q8WZA2 (Q8WZA2 whole entry, looked up): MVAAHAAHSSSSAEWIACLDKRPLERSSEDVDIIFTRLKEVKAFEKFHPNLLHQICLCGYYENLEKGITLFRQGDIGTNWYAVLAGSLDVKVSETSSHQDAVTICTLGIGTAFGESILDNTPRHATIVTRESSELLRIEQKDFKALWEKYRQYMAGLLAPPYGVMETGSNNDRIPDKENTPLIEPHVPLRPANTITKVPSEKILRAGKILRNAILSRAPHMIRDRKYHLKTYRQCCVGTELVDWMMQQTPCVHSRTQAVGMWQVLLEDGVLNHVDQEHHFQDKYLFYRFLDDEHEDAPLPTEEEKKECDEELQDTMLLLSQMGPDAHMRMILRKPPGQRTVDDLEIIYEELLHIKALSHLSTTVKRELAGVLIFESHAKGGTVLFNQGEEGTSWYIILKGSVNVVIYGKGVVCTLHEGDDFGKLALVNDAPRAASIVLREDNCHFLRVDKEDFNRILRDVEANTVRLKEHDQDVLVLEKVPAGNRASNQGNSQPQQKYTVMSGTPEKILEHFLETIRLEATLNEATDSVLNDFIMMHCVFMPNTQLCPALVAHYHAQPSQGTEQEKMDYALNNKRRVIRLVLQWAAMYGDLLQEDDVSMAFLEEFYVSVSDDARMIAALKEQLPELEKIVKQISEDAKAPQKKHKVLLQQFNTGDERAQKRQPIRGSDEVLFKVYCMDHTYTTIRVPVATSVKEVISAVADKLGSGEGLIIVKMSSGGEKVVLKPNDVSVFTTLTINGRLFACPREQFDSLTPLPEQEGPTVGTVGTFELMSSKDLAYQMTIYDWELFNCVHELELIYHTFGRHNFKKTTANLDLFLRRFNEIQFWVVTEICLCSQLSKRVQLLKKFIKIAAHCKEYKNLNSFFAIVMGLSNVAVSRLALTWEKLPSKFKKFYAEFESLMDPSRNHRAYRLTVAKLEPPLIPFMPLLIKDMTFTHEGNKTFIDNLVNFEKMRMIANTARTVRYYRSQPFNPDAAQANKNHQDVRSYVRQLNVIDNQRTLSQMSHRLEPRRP
inactive: dasatinib -0.092 | [2] -0.061 | quisinostat -0.491 | [1] 0.16 | [6] 0.064 | [5] -0.192

RYR1 (UniProt P21817)
inactive: dasatinib -0.032 | [2] -0.061 | [1] 0.046 | [6] 0.029 | [5] 0.003
active: quisinostat -0.392

ROBO2 isoform 3 (UniProt Q9HCK4)
Sequence of UniProt Q9HCK4 (Q9HCK4 whole entry, looked up): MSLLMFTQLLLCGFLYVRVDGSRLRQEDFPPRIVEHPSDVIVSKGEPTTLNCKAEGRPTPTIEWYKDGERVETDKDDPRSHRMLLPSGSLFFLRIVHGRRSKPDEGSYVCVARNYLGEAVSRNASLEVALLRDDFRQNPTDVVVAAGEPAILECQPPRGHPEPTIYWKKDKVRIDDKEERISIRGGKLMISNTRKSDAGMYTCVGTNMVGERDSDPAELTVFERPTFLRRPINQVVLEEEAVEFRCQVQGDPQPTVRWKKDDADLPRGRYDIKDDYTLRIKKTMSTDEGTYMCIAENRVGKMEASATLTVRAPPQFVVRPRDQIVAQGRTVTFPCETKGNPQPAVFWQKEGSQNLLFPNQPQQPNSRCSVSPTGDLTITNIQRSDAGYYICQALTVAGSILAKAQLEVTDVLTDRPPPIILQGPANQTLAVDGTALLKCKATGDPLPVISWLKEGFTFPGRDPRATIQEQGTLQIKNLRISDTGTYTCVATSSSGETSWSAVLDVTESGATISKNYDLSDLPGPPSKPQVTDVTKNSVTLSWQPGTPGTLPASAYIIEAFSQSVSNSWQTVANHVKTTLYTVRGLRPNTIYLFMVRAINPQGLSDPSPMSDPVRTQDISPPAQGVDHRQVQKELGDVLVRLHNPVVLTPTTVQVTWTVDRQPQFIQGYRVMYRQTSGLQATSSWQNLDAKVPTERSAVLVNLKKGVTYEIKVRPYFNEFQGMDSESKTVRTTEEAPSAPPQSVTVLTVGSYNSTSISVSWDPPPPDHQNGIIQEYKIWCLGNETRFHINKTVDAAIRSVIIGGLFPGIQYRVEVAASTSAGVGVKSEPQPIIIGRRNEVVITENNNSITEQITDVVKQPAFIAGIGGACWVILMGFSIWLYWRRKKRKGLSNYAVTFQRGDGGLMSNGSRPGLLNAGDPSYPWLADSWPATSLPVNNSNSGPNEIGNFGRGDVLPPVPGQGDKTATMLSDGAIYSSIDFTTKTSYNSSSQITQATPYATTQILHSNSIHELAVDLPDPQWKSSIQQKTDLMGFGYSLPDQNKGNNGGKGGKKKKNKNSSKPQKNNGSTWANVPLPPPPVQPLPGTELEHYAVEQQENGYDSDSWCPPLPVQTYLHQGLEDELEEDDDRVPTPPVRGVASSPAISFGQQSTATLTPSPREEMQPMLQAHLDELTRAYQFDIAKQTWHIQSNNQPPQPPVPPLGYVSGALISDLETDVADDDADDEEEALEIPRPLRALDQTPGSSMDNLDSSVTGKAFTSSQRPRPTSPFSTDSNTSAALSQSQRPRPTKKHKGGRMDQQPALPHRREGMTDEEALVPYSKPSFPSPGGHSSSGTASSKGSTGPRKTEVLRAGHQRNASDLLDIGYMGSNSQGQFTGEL
inactive: quisinostat 0.052 | [1] 0.009 | [6] 0.043 | [5] 0.005

SERAC1 (UniProt Q96JX3)
Sequence of UniProt Q96JX3 (Q96JX3 whole entry, looked up): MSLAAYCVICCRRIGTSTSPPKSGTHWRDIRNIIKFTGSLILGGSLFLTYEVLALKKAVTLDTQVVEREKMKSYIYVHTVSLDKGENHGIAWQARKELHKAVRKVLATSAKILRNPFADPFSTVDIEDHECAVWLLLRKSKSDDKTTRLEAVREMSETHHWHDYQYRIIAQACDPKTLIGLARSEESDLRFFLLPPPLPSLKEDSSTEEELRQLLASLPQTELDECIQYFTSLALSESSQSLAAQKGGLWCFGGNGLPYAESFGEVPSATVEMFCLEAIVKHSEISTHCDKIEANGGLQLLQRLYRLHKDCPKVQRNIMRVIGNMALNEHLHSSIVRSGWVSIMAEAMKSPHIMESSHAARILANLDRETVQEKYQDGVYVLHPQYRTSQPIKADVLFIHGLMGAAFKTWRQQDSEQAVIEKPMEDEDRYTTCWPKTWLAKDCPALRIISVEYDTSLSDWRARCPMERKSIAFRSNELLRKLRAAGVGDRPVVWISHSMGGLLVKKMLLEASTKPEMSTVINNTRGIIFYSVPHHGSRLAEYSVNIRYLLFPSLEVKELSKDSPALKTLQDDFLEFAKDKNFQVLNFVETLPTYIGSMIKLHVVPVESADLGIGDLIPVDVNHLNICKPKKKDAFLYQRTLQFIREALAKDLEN
inactive: nilotinib 0.085 | [3] -0.133 | dasatinib -0.152 | [4] -0.029 | [2] 0.052 | tipifarnib 0.033 | [5] -0.023

RNF170 (UniProt Q96K19)
Sequence of UniProt Q96K19 (Q96K19 whole entry, looked up): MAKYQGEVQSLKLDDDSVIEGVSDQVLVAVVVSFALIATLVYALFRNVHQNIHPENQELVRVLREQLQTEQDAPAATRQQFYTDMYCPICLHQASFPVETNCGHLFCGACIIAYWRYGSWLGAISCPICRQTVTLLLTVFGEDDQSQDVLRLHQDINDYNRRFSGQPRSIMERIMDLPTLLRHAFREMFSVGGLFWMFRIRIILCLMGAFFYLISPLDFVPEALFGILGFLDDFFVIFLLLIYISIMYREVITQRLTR
inactive: nilotinib -0.04 | [3] 0 | dasatinib -0.008 | [4] 0.043 | [2] -0.028 | tipifarnib -0.3 | [6] -0.07 | [5] 0.073

RETSAT (UniProt Q6NUM9)
Sequence of UniProt Q6NUM9 (Q6NUM9 whole entry, looked up): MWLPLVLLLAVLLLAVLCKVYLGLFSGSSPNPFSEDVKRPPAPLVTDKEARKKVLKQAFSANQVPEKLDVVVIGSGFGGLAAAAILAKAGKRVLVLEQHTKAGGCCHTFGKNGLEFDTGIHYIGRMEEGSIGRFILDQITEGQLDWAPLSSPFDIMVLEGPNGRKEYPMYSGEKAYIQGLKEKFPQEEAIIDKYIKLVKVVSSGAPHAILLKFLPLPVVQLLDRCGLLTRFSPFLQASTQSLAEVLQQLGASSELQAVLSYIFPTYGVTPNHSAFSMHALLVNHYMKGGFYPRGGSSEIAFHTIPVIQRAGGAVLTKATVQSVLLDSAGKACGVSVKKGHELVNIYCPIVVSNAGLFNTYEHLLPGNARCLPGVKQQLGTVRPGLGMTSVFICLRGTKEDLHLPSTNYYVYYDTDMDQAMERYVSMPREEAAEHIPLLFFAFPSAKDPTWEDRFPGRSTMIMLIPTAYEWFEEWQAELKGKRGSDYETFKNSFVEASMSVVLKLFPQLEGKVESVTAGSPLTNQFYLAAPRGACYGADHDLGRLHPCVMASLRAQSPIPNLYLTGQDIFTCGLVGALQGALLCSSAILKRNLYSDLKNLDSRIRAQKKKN
active: quisinostat -0.485
inactive: dasatinib -0.1 | [2] -0.058 | [1] 0.152 | [6] -0.005 | [5] -0.051

RETREG2 (UniProt Q8NC44)
inactive: [3] -0.135 | [4] 0.055 | quisinostat -0.084 | tipifarnib -0.076 | [1] -0.016 | [6] -0.012 | [5] -0.022
active: nilotinib 0.363

RAD54L (UniProt Q92698)
inactive: nilotinib -0.004 | [3] 0.078 | dasatinib -0.212 | [4] 0.037 | [2] -0.054 | tipifarnib 0.007 | [6] 0.015 | [5] -0.073
